# Reference: publication PMC7862700, “An all-to-all approach to the identification of sequence-specific readers for epigenetic DNA modifications on cytosine”
# How the values were obtained:
# Test in all cases: DAPPL (digital affinity profiling via proximity ligation, sequencing); 10 mM Tris-HCl pH 7.5, 50 mM NaCl, 1 mM DTT, 4% glycerol, room temperature, 30 min; GST-TFs on glutathione beads, 16-mer random dsDNA library, 0.1% formaldehyde crosslink after washing; high values mean tight binding
# ETV5 = ETV5 (Homo sapiens, UniProt P41161 1-510); details: protein: recombinant; tags: N-terminal GST; dsDNA, one strand shown
# How it was run: (§1)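 Binding signal is each hexamer's read frequency for a factor divided by its frequency in the tag-only sample. The factors were GST-fused human transcription factors from yeast, captured on glutathione beads, DNA-barcoded and pooled with that sample. Pools were incubated with 200 nmole of a random double-stranded 16-mer DNA library in Tris/NaCl/DTT/glycerol buffer at room temperature for 30 min, then washed, crosslinked with 0.1% formaldehyde, proximity-ligated with BsaI/T4 ligase (1 h, 37 °C), PCR-amplified and sequenced on an Illumina NextSeq500.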
# HSF1 = HSF1 (Homo sapiens, UniProt Q00613 1-529); details: protein: recombinant; tags: N-terminal GST; chain copies: 3; dsDNA, one strand shown
# How it was run: as §1
# SPIC = target: T1, SPIC (Homo sapiens, UniProt Q8N5J4 1-248); details: protein: recombinant; tags: N-terminal GST; dsDNA, one strand shown
# T1 sequence: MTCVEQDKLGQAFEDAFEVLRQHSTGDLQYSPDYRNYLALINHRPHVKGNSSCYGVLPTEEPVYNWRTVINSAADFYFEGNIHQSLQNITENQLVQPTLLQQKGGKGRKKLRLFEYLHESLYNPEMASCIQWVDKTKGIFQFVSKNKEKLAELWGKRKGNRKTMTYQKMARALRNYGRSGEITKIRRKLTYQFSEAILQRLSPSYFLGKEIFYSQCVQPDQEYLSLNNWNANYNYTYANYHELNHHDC
# How it was run: as §1
# ELF4 = ELF4 (Homo sapiens, UniProt Q99607 1-663); details: protein: recombinant; tags: N-terminal GST; dsDNA, one strand shown
# How it was run: as §1
# ETV2 = target: T2, ETV2 (Homo sapiens, UniProt O00321 1-342); details: protein: recombinant; tags: N-terminal GST; dsDNA, one strand shown
# T2 sequence: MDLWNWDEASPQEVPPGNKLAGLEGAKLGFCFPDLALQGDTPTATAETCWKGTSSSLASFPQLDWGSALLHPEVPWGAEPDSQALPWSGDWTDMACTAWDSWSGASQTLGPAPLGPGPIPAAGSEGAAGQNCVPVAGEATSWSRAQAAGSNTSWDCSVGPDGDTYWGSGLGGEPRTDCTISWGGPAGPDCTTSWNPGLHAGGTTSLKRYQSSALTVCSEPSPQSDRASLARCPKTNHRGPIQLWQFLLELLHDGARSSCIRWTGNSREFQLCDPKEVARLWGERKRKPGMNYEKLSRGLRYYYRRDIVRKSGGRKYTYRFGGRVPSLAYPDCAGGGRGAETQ
# How it was run: as §1
# ELF3 = target: T3, ELF3 (Homo sapiens, UniProt P78545 1-371); details: protein: recombinant; tags: N-terminal GST; dsDNA, one strand shown
# T3 sequence: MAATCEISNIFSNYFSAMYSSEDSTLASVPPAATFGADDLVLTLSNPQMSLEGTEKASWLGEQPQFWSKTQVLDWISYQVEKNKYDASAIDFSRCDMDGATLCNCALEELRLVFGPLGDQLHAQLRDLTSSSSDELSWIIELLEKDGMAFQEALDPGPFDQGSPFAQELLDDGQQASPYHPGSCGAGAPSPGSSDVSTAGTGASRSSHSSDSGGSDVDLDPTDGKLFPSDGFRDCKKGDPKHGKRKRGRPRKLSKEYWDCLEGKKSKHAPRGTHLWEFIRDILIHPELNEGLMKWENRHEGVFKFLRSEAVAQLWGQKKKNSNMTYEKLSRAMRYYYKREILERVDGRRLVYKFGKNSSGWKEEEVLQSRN
# How it was run: as §1
# ETV1 = ETV1 (Homo sapiens, UniProt P50549 1-477); details: protein: recombinant; tags: N-terminal GST; dsDNA, one strand shown
# How it was run: as §1
# ERF = target: T4, ERF (Homo sapiens, UniProt P50548 1-548); details: protein: recombinant; tags: N-terminal GST; dsDNA, one strand shown
# T4 sequence: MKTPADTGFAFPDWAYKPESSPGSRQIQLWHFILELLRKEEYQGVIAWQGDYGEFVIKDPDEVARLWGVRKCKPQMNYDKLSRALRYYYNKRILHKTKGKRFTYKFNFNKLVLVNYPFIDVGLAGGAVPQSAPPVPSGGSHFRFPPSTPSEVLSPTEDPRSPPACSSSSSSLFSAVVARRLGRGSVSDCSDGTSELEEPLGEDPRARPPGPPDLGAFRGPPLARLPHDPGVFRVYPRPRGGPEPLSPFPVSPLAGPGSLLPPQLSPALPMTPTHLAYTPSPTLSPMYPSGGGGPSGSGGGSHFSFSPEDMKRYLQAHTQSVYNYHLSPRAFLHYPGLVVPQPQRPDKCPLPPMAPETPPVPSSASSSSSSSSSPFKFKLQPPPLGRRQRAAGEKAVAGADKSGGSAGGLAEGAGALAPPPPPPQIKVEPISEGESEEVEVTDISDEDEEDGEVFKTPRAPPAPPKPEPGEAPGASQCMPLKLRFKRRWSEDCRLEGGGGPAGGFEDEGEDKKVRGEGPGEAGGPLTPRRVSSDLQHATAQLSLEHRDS
# How it was run: as §1
# SPDEF = target: T5, SPDEF (Homo sapiens, UniProt O95238 1-335); details: protein: recombinant; tags: N-terminal GST; dsDNA, one strand shown
# T5 sequence: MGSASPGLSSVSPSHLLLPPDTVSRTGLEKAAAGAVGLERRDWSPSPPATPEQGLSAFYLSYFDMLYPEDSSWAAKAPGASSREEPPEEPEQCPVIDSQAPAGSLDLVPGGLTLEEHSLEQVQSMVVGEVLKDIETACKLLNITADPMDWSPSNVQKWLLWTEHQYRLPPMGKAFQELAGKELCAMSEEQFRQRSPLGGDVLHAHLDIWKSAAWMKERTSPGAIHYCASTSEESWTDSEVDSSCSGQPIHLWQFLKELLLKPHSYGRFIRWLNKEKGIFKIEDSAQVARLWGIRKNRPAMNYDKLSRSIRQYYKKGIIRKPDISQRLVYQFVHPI
# How it was run: as §1
# ETV7 = target: T6, ETV7 (Homo sapiens, UniProt Q9Y603 1-341); details: protein: recombinant; tags: N-terminal GST; dsDNA, one strand shown
# T6 sequence: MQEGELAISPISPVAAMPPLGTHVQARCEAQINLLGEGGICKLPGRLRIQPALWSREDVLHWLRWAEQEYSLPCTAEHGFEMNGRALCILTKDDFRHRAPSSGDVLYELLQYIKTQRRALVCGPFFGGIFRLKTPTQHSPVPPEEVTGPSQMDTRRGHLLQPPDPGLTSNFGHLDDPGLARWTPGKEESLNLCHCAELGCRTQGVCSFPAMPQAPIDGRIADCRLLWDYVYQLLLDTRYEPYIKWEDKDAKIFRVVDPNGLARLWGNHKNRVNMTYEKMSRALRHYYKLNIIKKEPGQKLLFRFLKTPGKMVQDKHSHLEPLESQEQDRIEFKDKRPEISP
# How it was run: as §1
# ELF5 = target: T7, ELF5 (Homo sapiens, UniProt Q9UKW6-2 1-255); details: protein: recombinant; tags: N-terminal GST; dsDNA, one strand shown
# T7 sequence: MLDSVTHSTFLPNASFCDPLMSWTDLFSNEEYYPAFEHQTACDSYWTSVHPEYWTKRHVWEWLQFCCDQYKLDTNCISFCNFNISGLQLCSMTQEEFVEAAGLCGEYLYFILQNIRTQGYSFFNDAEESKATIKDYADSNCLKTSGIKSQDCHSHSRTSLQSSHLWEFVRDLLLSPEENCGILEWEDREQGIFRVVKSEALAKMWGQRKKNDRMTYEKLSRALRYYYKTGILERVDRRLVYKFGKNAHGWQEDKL
# How it was run: as §1
# ETV3 = target: T8, ETV3 (Homo sapiens, UniProt P41162-2 1-143); details: protein: recombinant; tags: N-terminal GST; dsDNA, one strand shown
# T8 sequence: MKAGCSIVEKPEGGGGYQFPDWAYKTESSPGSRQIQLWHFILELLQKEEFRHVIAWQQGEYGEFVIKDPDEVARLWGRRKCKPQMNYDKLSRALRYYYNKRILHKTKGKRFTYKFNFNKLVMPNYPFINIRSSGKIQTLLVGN
# How it was run: as §1
# ETV6 = ETV6 (Homo sapiens, UniProt P41212 1-452); details: protein: recombinant; tags: N-terminal GST; dsDNA, one strand shown
# How it was run: as §1
# CRX = CRX (Homo sapiens, UniProt O43186 1-299); details: protein: recombinant; tags: N-terminal GST; dsDNA, one strand shown
# How it was run: as §1
# ETV3L = target: T9, ETV3L (Homo sapiens, UniProt Q6ZN32 1-361); details: protein: recombinant; tags: N-terminal GST; dsDNA, one strand shown
# T9 sequence: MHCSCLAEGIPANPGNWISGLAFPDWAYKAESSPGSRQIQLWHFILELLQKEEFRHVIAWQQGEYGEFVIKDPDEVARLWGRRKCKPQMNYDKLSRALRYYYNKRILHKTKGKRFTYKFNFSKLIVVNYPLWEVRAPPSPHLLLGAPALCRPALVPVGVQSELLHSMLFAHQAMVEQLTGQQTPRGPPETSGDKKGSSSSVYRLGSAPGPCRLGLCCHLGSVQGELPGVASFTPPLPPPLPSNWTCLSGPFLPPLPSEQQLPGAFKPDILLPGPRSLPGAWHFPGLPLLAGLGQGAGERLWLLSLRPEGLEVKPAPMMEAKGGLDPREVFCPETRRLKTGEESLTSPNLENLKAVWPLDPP
# How it was run: as §1
# ETS2 = target: T10, ETS2 (Homo sapiens, UniProt P15036 1-469); details: protein: recombinant; tags: N-terminal GST; dsDNA, one strand shown
# T10 sequence: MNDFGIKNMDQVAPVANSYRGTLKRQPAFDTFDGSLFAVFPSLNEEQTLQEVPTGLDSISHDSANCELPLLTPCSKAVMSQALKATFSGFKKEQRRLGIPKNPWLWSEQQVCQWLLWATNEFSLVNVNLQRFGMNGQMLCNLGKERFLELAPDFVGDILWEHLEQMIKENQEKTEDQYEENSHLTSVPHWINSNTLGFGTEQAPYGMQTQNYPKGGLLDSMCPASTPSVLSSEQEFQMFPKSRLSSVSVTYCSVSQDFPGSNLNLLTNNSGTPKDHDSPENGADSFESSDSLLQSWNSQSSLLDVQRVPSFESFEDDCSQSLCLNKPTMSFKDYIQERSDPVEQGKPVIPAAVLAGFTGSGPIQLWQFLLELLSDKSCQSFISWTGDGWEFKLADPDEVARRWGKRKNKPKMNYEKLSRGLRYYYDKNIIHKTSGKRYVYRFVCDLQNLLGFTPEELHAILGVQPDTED
# How it was run: as §1
# ELK4 = target: T11, ELK4 (Homo sapiens, UniProt P28324-2 1-405); details: protein: recombinant; tags: N-terminal GST; dsDNA, one strand shown
# T11 sequence: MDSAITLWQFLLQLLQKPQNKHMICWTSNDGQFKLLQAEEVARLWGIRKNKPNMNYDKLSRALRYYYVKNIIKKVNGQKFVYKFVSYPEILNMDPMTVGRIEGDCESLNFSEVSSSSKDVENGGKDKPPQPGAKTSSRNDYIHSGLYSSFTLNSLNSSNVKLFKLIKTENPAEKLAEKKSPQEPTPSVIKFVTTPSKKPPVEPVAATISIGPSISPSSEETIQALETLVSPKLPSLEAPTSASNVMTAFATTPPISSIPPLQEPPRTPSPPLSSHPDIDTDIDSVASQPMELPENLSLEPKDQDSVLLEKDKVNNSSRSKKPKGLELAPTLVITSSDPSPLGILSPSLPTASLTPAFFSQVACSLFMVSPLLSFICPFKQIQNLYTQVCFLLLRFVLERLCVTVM
# How it was run: as §1
# ETV5, sequence (P41161 whole entry, the tested form may be a part): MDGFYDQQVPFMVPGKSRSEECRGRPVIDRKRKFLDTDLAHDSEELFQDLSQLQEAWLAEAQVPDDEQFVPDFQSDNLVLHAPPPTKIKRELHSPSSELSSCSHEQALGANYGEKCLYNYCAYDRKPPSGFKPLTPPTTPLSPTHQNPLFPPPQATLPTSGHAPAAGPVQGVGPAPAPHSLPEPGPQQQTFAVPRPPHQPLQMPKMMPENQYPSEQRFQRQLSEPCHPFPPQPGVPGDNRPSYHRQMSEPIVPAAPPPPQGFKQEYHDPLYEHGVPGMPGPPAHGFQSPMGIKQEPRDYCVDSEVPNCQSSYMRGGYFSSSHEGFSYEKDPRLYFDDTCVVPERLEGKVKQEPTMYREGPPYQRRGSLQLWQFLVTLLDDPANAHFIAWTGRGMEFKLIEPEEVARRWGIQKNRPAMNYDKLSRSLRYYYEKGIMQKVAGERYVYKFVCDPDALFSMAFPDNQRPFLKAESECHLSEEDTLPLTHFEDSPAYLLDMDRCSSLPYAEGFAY
# HSF1, sequence (Q00613 whole entry): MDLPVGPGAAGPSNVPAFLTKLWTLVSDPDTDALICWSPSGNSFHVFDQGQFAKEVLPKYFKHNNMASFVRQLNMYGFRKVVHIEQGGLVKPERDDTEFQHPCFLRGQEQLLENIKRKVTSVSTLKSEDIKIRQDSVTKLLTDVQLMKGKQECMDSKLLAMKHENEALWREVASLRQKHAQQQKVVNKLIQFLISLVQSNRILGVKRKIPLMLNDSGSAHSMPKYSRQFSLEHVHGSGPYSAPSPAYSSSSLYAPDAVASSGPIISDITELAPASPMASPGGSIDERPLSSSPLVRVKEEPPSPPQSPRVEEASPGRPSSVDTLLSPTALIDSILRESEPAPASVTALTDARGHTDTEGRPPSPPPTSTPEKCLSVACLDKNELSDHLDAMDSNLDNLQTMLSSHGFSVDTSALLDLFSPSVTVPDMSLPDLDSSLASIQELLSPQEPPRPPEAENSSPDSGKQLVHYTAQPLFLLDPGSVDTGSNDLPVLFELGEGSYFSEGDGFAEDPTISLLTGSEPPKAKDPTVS
# ETV6, sequence (P41212 whole entry): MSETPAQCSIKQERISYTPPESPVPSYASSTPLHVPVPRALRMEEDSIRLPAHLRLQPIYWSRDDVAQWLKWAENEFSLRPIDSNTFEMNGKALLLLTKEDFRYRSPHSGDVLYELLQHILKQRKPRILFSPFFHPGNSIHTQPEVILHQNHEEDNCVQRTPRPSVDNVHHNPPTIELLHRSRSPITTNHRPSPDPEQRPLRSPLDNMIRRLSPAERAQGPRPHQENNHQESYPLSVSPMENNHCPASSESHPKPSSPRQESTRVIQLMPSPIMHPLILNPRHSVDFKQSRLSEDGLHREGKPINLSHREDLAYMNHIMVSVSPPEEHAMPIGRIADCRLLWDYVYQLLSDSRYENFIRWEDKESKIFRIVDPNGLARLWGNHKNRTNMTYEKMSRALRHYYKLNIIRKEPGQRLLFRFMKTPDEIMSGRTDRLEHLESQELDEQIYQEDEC
# ELF4, sequence (Q99607 whole entry): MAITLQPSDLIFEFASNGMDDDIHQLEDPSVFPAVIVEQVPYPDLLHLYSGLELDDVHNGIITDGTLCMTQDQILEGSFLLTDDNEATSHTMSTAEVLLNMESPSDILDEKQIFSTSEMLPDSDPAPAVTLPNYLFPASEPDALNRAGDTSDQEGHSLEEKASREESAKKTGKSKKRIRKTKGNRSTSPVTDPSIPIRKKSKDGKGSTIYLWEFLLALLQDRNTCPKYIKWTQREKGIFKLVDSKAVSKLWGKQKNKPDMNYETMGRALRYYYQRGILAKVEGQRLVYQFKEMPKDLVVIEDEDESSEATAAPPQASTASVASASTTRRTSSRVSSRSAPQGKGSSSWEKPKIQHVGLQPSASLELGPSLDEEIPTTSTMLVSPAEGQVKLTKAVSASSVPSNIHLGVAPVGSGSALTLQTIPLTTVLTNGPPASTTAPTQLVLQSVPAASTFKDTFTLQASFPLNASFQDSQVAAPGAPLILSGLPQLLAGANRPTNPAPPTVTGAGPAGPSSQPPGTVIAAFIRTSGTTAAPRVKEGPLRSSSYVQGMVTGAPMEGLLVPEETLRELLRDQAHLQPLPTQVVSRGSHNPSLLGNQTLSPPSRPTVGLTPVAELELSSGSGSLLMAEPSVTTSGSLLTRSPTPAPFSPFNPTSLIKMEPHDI
# CRX, sequence (O43186 whole entry): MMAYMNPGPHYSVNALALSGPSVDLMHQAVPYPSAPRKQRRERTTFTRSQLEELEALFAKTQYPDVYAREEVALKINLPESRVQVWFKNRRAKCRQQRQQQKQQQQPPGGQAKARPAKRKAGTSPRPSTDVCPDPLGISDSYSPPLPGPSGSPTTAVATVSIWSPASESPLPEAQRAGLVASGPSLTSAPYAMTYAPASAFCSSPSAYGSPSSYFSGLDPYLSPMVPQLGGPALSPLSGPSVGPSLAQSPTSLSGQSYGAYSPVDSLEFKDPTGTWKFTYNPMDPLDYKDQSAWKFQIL
# ETV1, sequence (P50549 whole entry): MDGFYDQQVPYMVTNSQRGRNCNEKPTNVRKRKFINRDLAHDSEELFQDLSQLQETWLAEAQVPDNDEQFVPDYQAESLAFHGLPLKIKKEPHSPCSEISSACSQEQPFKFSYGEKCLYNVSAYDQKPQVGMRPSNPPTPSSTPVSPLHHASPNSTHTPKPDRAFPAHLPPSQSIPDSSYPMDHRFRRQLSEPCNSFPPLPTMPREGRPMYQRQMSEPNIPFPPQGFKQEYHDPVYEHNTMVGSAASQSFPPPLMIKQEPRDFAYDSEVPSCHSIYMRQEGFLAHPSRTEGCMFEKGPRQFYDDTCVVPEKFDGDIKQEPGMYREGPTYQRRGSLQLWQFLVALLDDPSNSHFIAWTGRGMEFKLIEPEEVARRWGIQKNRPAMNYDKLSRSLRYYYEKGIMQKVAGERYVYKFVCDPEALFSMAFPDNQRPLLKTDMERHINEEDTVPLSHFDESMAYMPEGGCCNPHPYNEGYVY
sequence,measurement,setting,value
AACGTA,binding signal,ETV5,"1.04 fold enrichment (6-mer frequency, TF over GST control)"
same,binding signal,HSF1,"1.03 fold enrichment (6-mer frequency, TF over GST control)"
same,binding signal,SPIC,"1.02 fold enrichment (6-mer frequency, TF over GST control)"
same,binding signal,ELF4,"1.03 fold enrichment (6-mer frequency, TF over GST control)"
same,binding signal,ETV2,"1.01 fold enrichment (6-mer frequency, TF over GST control)"
same,binding signal,ELF3,"1.01 fold enrichment (6-mer frequency, TF over GST control)"
same,binding signal,ETV1,"1.06 fold enrichment (6-mer frequency, TF over GST control)"
same,binding signal,ERF,"1.05 fold enrichment (6-mer frequency, TF over GST control)"
same,binding signal,SPDEF,"1.01 fold enrichment (6-mer frequency, TF over GST control)"
same,binding signal,ETV7,"1.05 fold enrichment (6-mer frequency, TF over GST control)"
same,binding signal,ELF5,"1 fold enrichment (6-mer frequency, TF over GST control)"
same,binding signal,ETV3,"1.04 fold enrichment (6-mer frequency, TF over GST control)"
same,binding signal,ETV6,"1.03 fold enrichment (6-mer frequency, TF over GST control)"
TTTAGT,binding signal,ETV5,"1.04 fold enrichment (6-mer frequency, TF over GST control)"
same,binding signal,HSF1,"1.2 fold enrichment (6-mer frequency, TF over GST control)"
same,binding signal,SPIC,"1.15 fold enrichment (6-mer frequency, TF over GST control)"
same,binding signal,ELF4,"1.04 fold enrichment (6-mer frequency, TF over GST control)"
same,binding signal,ETV2,"1.23 fold enrichment (6-mer frequency, TF over GST control)"
same,binding signal,ELF3,"1.04 fold enrichment (6-mer frequency, TF over GST control)"
same,binding signal,CRX,"1.55 fold enrichment (6-mer frequency, TF over GST control)"
same,binding signal,ERF,"1.03 fold enrichment (6-mer frequency, TF over GST control)"
same,binding signal,ETV3L,"1.09 fold enrichment (6-mer frequency, TF over GST control)"
same,binding signal,ETS2,"1.04 fold enrichment (6-mer frequency, TF over GST control)"
same,binding signal,SPDEF,"1.04 fold enrichment (6-mer frequency, TF over GST control)"
same,binding signal,ETV3,"1.11 fold enrichment (6-mer frequency, TF over GST control)"
same,binding signal,ETV6,"1.12 fold enrichment (6-mer frequency, TF over GST control)"
TCATCG,binding signal,ETV5,"1 fold enrichment (6-mer frequency, TF over GST control)"
same,binding signal,HSF1,"1.12 fold enrichment (6-mer frequency, TF over GST control)"
same,binding signal,SPIC,"1.05 fold enrichment (6-mer frequency, TF over GST control)"
same,binding signal,ELK4,"1.05 fold enrichment (6-mer frequency, TF over GST control)"
same,binding signal,CRX,"1.05 fold enrichment (6-mer frequency, TF over GST control)"
same,binding signal,ETV1,"1.03 fold enrichment (6-mer frequency, TF over GST control)"
same,binding signal,ERF,"1.06 fold enrichment (6-mer frequency, TF over GST control)"
same,binding signal,ETV3L,"1.08 fold enrichment (6-mer frequency, TF over GST control)"
